Test results from ChEMBL document CHEMBL4513216, “Probing the Open Global Health Chemical Diversity Library for Multistage-Active Starting Points for Next-Generation Antimalarials” (ACS Infect Dis, 2020).
Among all 69,000 compounds or so, about 8,600 (12%) showed an effect of 50% or more. Only a selection was taken, and strong results are over-represented in it overall.

tested on: Plasmodium berghei; test: Screen against P. berghei liver stage (PbLuc), transformed with Luciferase, at 10uM; type: functional, HepG2; conditions: tested at 10 uM

Structure (SMILES) | INHIBITION [%]
CN(CCCc1cnn(C)c1)Cc1cc2n(n1)CCCN(C)C2 | 65.7
CCOC(=O)C1CC2(CCOCC2)N2CCC(=O)N12 (stereo not drawn) | 20.7
O=C(CCc1cc2n(n1)CCCNC2)N1CCSCC1 | -24.7
CN(Cc1nc2ccsc2c(=O)[nH]1)C[C@@H]1CCCN2CCCC[C@H]12 | 68.4
OCCC[C@@H]1CN(c2ncc(Cl)cc2Cl)CC[C@@H]1N1CCOCC1 | 1.93
CN(C)CC(C)(C)Cn1cnc(-c2ccccc2)c1-c1ccncc1 | -18.1
COCCN1C[C@@H]2[C@@H](OC)CCN(C(=O)c3cccc(OC)c3)[C@@H]2C1 | 11.6
COc1cc(NC(=O)CCn2nc(-c3cccs3)oc2=O)cc(OC)c1 | -7.81
O=C(C1CCCCC1)N1CCC2(CC1)CNCc1ccccc12 | 61.5
Cc1nc2cc(OCc3nc(C(=O)NC(C)(CO)CO)co3)ccc2s1 | 74.5
COCCNc1nc(N2CCCC2)nc2nccnc12 | 6.29
CN(C)CCN1C(=O)CCC12CCN(C(=O)CC1CC1)CC2 | -12.2
Cc1cccc(N2CCN(Cc3nc(CC4CC4)no3)CC2)n1 | 32.7
O=c1c(NCCCO)c(N2CCN(c3ccccc3)CC2)c1=O | 44.9
COC(=O)c1cccc(CN(C)C(C)c2ccccn2)c1 (stereo not drawn) | 14.8
Cc1cc(NC(=O)CCN2CCCCC2Cn2cncn2)no1 (stereo not drawn) | 16.9
Cn1ccc(NC(=O)CN2C[C@@H]3CC[C@H]2CN(Cc2ccccn2)C3)n1 | 45.8
Cc1nnc(-c2cccc(N3CCC(NC4CCSC4)CC3)c2)s1 (stereo not drawn) | 18.9
CC(C)c1nnc(CN2CCCC(Cn3cncn3)C2)o1 (stereo not drawn) | 22.03
CCc1ccc(O)c(C(=O)N2CCN(CC(=O)N(C)C)CC2)c1 | 47.7
COc1ccc(CNCC2CCN(c3ccccc3OC)C2)cc1O (stereo not drawn) | -29.1
CN(C)C(=O)[C@H]1C[C@H]2CN(c3ncccn3)C[C@@H]1O2 | -5.63

Structure (SMILES) | INHIBITION [%]
O=S1(=O)CCC(CNS(=O)(=O)N2CCc3ccccc3C2)C1 (stereo not drawn) | 52.2
O=C(O)c1c(-c2ccncc2)ncc2c1CCN(Cc1ccco1)C2 | 26.5
Cc1ccnc(C2CN(Cc3ccc(-c4ccccc4C(=O)O)o3)C2)n1 | 14.35
CS(=O)(=O)N1CC[C@H]2O[C@H](C(=O)NCCc3ccncc3)CC[C@H]21 | -35.9
CCc1ccc(C(=O)Nc2cc(N3CCNC3=O)ccc2Cl)o1 | 32.9
CCC(=O)N1CCCC1c1csc(Nc2cnccn2)n1 (stereo not drawn) | -4.82
NCC1CCN(C2CCN(c3ccc(-c4ccco4)cc3)CC2)C1 (stereo not drawn) | 92.8
Cc1nn(C)c2ncnc(N3CCCC(OCc4ccccn4)C3)c12 (stereo not drawn) | -46.6
CCOCCN1Cc2ncn(C)c2C(COCC2CCOCC2)C1 (stereo not drawn) | 36.9
Cn1ccc(C(=O)N2CCOC(c3ccc(C(N)=O)cn3)C2)n1 (stereo not drawn) | 22
O=C(c1ccco1)N1CCCC(c2cc(C(F)F)n3ncnc3n2)C1 (stereo not drawn) | 14.8
Cc1cnn(CC2CCCN2Cc2noc(CC(C)C)n2)c1 (stereo not drawn) | 17.4
Cn1cnnc1C1CCCN(C(=O)c2cc3ccccc3[nH]2)C1 (stereo not drawn) | -8.11
O=C(c1ccc(F)cc1)N1CCN2C[C@H](Oc3cccnc3)C[C@H]2C1 | 44.2
CCc1ccc(C2CCCN2C(=O)NCC(=O)NCC(C)C)o1 (stereo not drawn) | 60.4
CCC1c2ccccc2CCN1CCCS(C)(=O)=O (stereo not drawn) | 50.6
Cc1ccc(NC2CCN(C(=O)c3cccnc3N(C)C)CC2)nn1 | 21.6
COc1cc(CNCc2ccc(-n3nc(C)cc3C)nc2)cc(OC)c1 | -10.193
CC(=O)NCCNC(=O)Nc1cccc(Cl)c1SC(F)F | 46.4
CC1c2ncc(CN3CCN(C)CC3)n2CCN1Cc1ccc(F)cc1 (stereo not drawn) | 11.5
O=C([C@H]1C[C@H]2OCC[C@H]2N(CC2CC2)C1)N1CCCCO1 | 29.9
COCC1CN(C(=O)c2cccs2)Cc2nccn2C1 (stereo not drawn) | 67.5

Structure (SMILES) | INHIBITION [%]
CCCN1CCc2[nH]cnc2C12CCN(C(=O)CCn1cccn1)CC2 | 54.8
OC1CCCN(Cc2ccnc(-c3cccnc3)n2)C1 (stereo not drawn) | 19.6
Cc1ccoc1C(=O)N1C[C@@H](OCC2CC2)[C@H]2OCCC[C@H]21 | 55.2
N#Cc1cnn(-c2ccc(C(=O)N(C3CCCCC3)C3CC3)cc2)c1N | 17.5
COc1ncccc1CN1C[C@@H]2COC[C@]2(COc2ccccn2)C1 | -32
CC(C)OCc1ncn2c1CN(Cc1cccs1)CCC2 | 15.9
CC1CN(CCOc2ccccc2C#N)CCN1Cc1nccn1C (stereo not drawn) | 14.1
Cc1nc(N2CCN(C)CC2)ncc1C(=O)N1CCCCC1 | 36.6
O=C1OCCC1N1CCN(c2cnccn2)CC1 (stereo not drawn) | 3.69
c1ncn(CC2CCCN(Cc3csc(-c4ccsc4)n3)C2)n1 (stereo not drawn) | -12.2
CNC(=O)[C@@H]1[C@@H](c2ccccc2)CN2CCN(Cc3ccco3)C[C@H]12 | 57
Cc1ncsc1C(=O)Nc1ccccn1 | 25.2
Clc1ccccc1CCN1CCN(c2ccc3nncn3n2)CC1 | 72.8
Cc1nc(C(C)(C)NC(=O)Nc2cccc(C#N)c2)no1 | -4.74
CSc1cccc(CN2CCC(CCC(=O)NC3CC3)CC2)c1 | 35.4
O=C(NCCN1CCOCC1)C1=NOC2(CCN(Cc3nccs3)C2)C1 (stereo not drawn) | 41.6
COc1ccc(N2CCN(C(=O)C3[C@H]4CNC[C@@H]34)CC2(C)C)cc1 (stereo partly drawn) | 35.3
Cn1cc(CN2CCC3(CC2)CC(c2ccncc2)C(=O)N3)cn1 (stereo not drawn) | 36.4
N#Cc1ccc(CNC2CCN(CCc3ccncc3)CC2)cc1 | 51.1
CN1CCO[C@@H]2CN(C(=O)c3ccc4ncccc4c3)CC[C@@H]2C1 | 58.4
CS(=O)(=O)CCCNC(=O)C1(c2cccc(Cl)c2)CC1 | 28.3
CSc1ncc(C(=O)N2CCN(c3ccccc3C)CC2C)cn1 (stereo not drawn) | 44.8

Structure (SMILES) | INHIBITION [%]
Cc1cc(F)ccc1S(=O)(=O)NCC(O)c1cccn1C (stereo not drawn) | -1.99
CCn1nc(C)c2nc(C)nc(N(C)Cc3ccco3)c21 | 43.3
CC(C)n1nc2c(cc1=O)CN(Cc1nc(-c3ccoc3)no1)CC2 | 77.9
Cc1ocnc1C(=O)N1CCCN(Cc2cscn2)CC1 | 35.3
CCC(=O)N1CCN(C(=O)Nc2cccc(N3CCOCC3)c2)CC1 | 23.2
Cc1cc(NCCC(=O)NC(C)C)nc(-c2ccncc2)n1 | -2.43
CCN1CCc2c(sc3c2C(=O)NC(C=Cc2ccco2)N3)C1 (stereo not drawn) | 49.9
CC(C)CCn1ccc(NC(=O)N2CCCC2C(C)(C)O)n1 (stereo not drawn) | 29.9
CCS(=O)(=O)N1CC[C@@H]2[C@H](CC1)N(CC(C)C)CCS2(=O)=O | -34.6
COCCN(C)C[C@@H]1CN(C(=O)c2sc3ccccc3c2C)C[C@@H]1CO | 17.6
CC1COCCN1C(=O)COc1ccc(Oc2ccccn2)cc1 (stereo not drawn) | 8.99
Cc1cc(C)n(CC2CCCN2CC(=O)Nc2cc(C(C)C)no2)n1 (stereo not drawn) | -6.44
CC(O)CN1CCN(C(=O)c2ccc(N(C)C)nn2)CC1 (stereo not drawn) | 51.2
CCc1csc(C2CCCN(C(=O)c3ccncc3)C2)n1 (stereo not drawn) | 6.1
Cc1ccc(C)c(NC(=O)Nc2c[nH]c(=O)[nH]c2=O)c1 | 29.2
CCn1cc(C(=O)Nc2cc(C(=O)OC)ccc2C(=O)OC)cn1 | 13.3
CC1(C)CC(NC(=O)c2cnn(-c3ccccc3F)c2N)CC(C)(C)N1 | -33
O=C(c1ccccc1)N1CCCN(C(=O)c2ncncc2Cl)CC1 | 74
CCCS(=O)(=O)N1Cc2nccn2CC(CN2CCCC2)C1 (stereo not drawn) | 30.3
Cc1oc2c(c1C(=O)N1CC[C@H](O)[C@]3(CCCO3)C1)CCCC2 | 3.75
Cc1c(NC(C)C(C)C)cccc1C(=O)NCc1cnn(C)c1 (stereo not drawn) | 29.3
COCc1nc2cc(NCc3ccc(C)o3)ccc2o1 | 11.8

Structure (SMILES) | INHIBITION [%]
Cn1cnc(S(=O)(=O)N2CC3(CCN(CC4CC4)C3)C2)c1 | 67.5
Cc1nc(COCc2cnc3n2CCN(C(=O)C2CC2)C3C)cs1 (stereo not drawn) | 33
Cc1ccc(CSc2nc(N)cc(NCCS(=O)(=O)N(C)C)n2)cc1 | 23.5
CCN1CCN(C2CCN(C(C(N)=O)c3ccccc3)CC2)C1=O (stereo not drawn) | 61.1
CSc1ncccc1C(=O)N1C[C@@H]2CC[C@H]1CN(C(C)=O)C2 | -31.1
O=C(CC1CC1)N1CCC2(COCc3cnc(-c4cccnc4)nc32)C1 (stereo not drawn) | 42.1
N#Cc1ccc(CNC(=O)NC2CCN(CC(F)F)CC2)cc1 | 26.1
Cc1cc(-c2ccccc2C(=O)O)nc(C2CCCN(C)C2)n1 (stereo not drawn) | 30.8
CC(C)N1CCn2c(COCC3CCOCC3)cnc2C1C (stereo not drawn) | 39.4
COc1ccccc1-n1nc(C(C)C)nc1Cc1nnc(N)s1 | 17.6
N#Cc1ccc(NCCCN2C(=O)COc3ccccc32)nc1 | 15.3
c1cc(-c2cnc(NC3CC3)nc2[C@@H]2CCCO2)ccn1 | 5.34
COc1ccc(C)cc1-n1cnnc1C1CCOCC1 | 13.5
CN(C)c1ncc(CN2CCC(c3nnsc3S(C)(=O)=O)CC2)cn1 | 51.2
O=C(Cc1ccccc1)NCCNS(=O)(=O)C1CCCCC1 | 18.2
CCSc1ccc(C(=O)N2CCCCC2C(=O)NC(C)(C)C)cn1 (stereo not drawn) | 29.7
N#Cc1c(Cl)nsc1NCc1ccc(N2CCCC(C(N)=O)C2)cc1 (stereo not drawn) | 26.6
CCOc1cc(NC(=O)N2CCOC3(CCC3)C2)ccc1C | 2.45
COCC(=O)N1CCC(c2cc(-c3ccc(C)cc3)n[nH]2)C1 (stereo not drawn) | -16.9
Cc1cnc2c(c1NCc1ccc3c(c1)OCO3)c(=O)n(C)c(=O)n2C | 73.3
